# In PubChem BioAssay (NCATS):
# Values without a mark were called inactive. Inconclusive results are not listed. Where a call stands in place of a potency, no number is given. The source made the active and inactive calls. The call rests on the fitted dose curve; in most records, active means well fitted curve in the direction sought with a large enough effect; inconclusive means small, poorly fitted or top-dose-only effect, or another doubt; inactive means no such curve, though single readings can be large; an effect the other way counts as inactive or inconclusive.
# Key:
# [1] = target: Glutathione peroxidase 1 (Homo sapiens) (UniProt P07203); assay: Primary qHTS Assay for Inhibitors of Recombinant Selenoprotein Glutathione Peroxidase 1 (GPX1) (AID 1845191); details: recombinant GPX1, GR-coupled NADPH fluorescence, 15 min; series mostly up to 48.8 µM; further: nearly all actives have a fitted effect of over 65% in size
# Glutathione peroxidase 1 (Homo sapiens), sequence (P07203 whole entry, looked up): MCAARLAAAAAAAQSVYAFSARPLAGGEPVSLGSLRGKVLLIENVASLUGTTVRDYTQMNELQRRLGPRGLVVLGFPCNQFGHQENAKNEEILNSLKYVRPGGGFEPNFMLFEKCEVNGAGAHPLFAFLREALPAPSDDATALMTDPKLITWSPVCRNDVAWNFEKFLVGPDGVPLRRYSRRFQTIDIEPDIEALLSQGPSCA
# Procedure, shortened: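 10 nM GPX1 + cpd, 30 min RT; start w/ 1 mM GSH, 0.5 mM cumene hydroperoxide, 0.5 mM NADPH, 100 nM GR, 0.01% BSA; buffer 50 mM Tris-HCl pH 7.5, 2 mM EDTA, 150 mM NaCl; Fl 340/450, 0 & 15 min.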
# [2] = target: Phospholipid hydroperoxide glutathione peroxidase GPX4 (Homo sapiens) (UniProt P36969); assay: Primary qHTS Assay for Inhibitors of Recombinant Selenoprotein Glutathione Peroxidase 4 (GPX4) (AID 1845192); details: recombinant GPX4, GR-coupled NADPH fluorescence, 15 min; series mostly up to 50 µM; further: nearly all actives have a fitted effect of over 65% in size
# Phospholipid hydroperoxide glutathione peroxidase GPX4 (Homo sapiens), sequence (P36969 whole entry, looked up): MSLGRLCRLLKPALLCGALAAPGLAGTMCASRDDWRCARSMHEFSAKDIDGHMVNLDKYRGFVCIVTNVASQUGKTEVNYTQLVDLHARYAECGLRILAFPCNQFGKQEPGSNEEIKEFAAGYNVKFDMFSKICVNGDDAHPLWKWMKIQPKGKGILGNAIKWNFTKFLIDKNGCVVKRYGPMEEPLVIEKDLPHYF
# Procedure, shortened: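 NADPH consumption, followed by fluorescence at 340/450 nm between 0 and 15 min, reports GPX4 activity via coupled glutathione reductase (100 nM). Enzyme 200 nM was pre-exposed to compound 30 min; 0.5 mM cumene hydroperoxide and 1 mM GSH served as substrates.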
# [3] = target: Luciferin 4-monooxygenase (Photinus pyralis) (UniProt P08659); assay: Primary firefly luciferase (FLuc) qHTS assay for identification of artifact compounds. (AID 1845220); details: purified firefly luciferase, luminescence, 5 min; series mostly up to 54.1 µM; further: nearly all actives have a fitted effect of over 60% in size
# Procedure, shortened: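 FLuc 10 nM; luciferin 10 uM; ATP 10 uM; Tris-acetate pH 7.6, Mg-acetate 10 mM; 15 min RT preincubation; 5 min reaction; luminescence.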
# [4] = Primary fluorescence-based thiol-reactive (MSTI) qHTS assay for identification of artifact compounds. (AID 1845221); details: MSTI thiol-reactivity probe, 1 h; series mostly up to 53.8 µM; further: nearly all actives have a fitted effect of over 65% in size; further: potency means the concentration at half of the fitted maximal effect;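 on activity change, negative = thiol reactive: thiol-reactive compounds lower the probe fluorescence signal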
# Procedure, shortened: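 MSTI probe at 4 uM final in 2% DMSO/PBS pH 7.4; compounds, 1 h at room temperature in dark. Fluorescence Ex/Em 525/598 nm, normalised to Acetyl-MSTI and MSTI, fitted to 4-parameter Hill.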
# [5] = tested on: Nanoluciferase (engineered Oplophorus gracilirostris luciferase); assay: Primary Nanoluciferase (NLuc) qHTS assay for identification of artifact compounds. (AID 1845222); details: NLuc-conditioned medium, Nano-Glo luminescence, 5 min; series mostly up to 54.1 µM;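 further: NLuc secreted into diluted conditioned medium of S16 cells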
# Procedure, shortened: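 NLuc from S16 cell medium (1:55) plus test compounds, 15 min, room temperature. Luminescence after Nano-Glo (1:100) addition, 5 min.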
# [6] = Primary redox qHTS assay for identification of artifact compounds. (AID 1845223); details: Amplex Red/HRP redox cycling with DTT, fluorescence; series mostly up to 53.8 µM
# Procedure, shortened: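 Amplex Red (25 uM) and HRP (250 mU/mL) in HBSS, with compounds for 15 min, then 250 uM DTT for 30 min, room temperature, dark. Fluorescence 525/598 nm read; normalized to DMSO and 10 uM DA3003; Hill fit.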
Compound,Potency [1],Potency [2],Potency [3],Potency [4],Potency [5],Potency [6],"activity, negative = inhibition [1]","activity change, negative = inhibition [2]","activity change, negative = inhibition [3]","activity change, negative = thiol reactive [4]","activity, negative = inhibition [5]",redox activity (% of DA3003) [6]
CCOC(=O)c1ccc(OCCC2CCN(c3ccc(C)nn3)CC2)cc1,inactive,inactive,inactive,inactive,inactive,inactive,,,,,,
COc1ccc(C(=O)Nc2c(Cl)cncc2Cl)cc1OC1CCCC1,inactive,inactive,inactive,inactive,inactive,inactive,,,,,,
CC(=O)OC1[C@H]2[C@@H](C[C@@H](C)[C@@H]3C=CC(=O)[C@@]13C)OC(=O)[C@@H]2C (stereo partly drawn),inactive,inactive,inactive,23.8 µM (active),inactive,inactive,,,,,,
Cc1nc(N2CCN(C(=O)c3ccco3)CC2)c2c3c(sc2n1)CCCC3,inactive,inactive,inactive,inactive,inactive,inactive,,,,,,
C=C1C(=O)O[C@@H]2C[C@@]3(C)C[C@@H](O)C[C@H](C)C3=C[C@H]12,inactive,inactive,inactive,inactive,inactive,inactive,,,,,,
CC(C)(N)c1ncc(-c2ccc(OC(F)(F)F)cc2)[nH]1,inactive,inactive,inactive,inactive,inactive,inactive,,,,,,
Cn1ncc(Cl)c1-c1cc(C(=O)NC(CN)Cc2ccc(F)c(F)c2)oc1Cl (stereo not drawn),inactive,inactive,inactive,inactive,inactive,inactive,,,,,,
C/C=C(/C)C(=O)O[C@H]1[C@H](OC(=O)/C(C)=C\C)[C@@]23C(CC1(C)C)[C@]1(CCC4[C@@]5(C)CC[C@H](O[C@@H]6O[C@H](C(=O)O)[C@@H](O)[C@H](O[C@@H]7O[C@H](CO)[C@H](O)[C@H](O)[C@H]7O[C@@H]7O[C@@H](C)[C@H](O)[C@@H](O)[C@H]7O[C@@H]7OC[C@@H](O)[C@H](O)[C@H]7O)[C@H]6O[C@@H]6O[C@H](CO)[C@H](O)[C@H](O)[C@H]6O)C(C)(C)C5CC[C@@]4(C)[C@]1(C)C[C@H]2O)O[C@H]3O (stereo partly drawn),,,,,,,-2.94% [at 9.52 µM],-2.35% [at 9.73 µM],4.78% [at 11.6 µM],718% [at 11.5 µM],3.76% [at 11.6 µM],13% [at 11.5 µM]
C=C1C(=O)OC2/C=C(\CO)CC/C=C(\C=O)C(O)C(OC(=O)C(C)CC)C12 (stereo not drawn),inactive,inactive,inactive,14.7 µM (active),inactive,inactive,,,,,,
CN(C)CCn1cc(-c2ccc(F)cc2)c(-n2cccc2)n1,inactive,inactive,inactive,inactive,inactive,inactive,,,,,,
CC(=O)OC1CC(C)(C(=O)O)CC2C3=CC(=O)C4C5(C)CCC(OC6OC(C(=O)O)C(O)C(O)C6OC6OC(C(=O)O)C(O)C(O)C6O)C(C)(C)C5CCC4(C)C3(C)CCC12C (stereo not drawn),inactive,inactive,,,,,,,-10.2% [at 11.6 µM],9.23% [at 11.5 µM],-14.5% [at 11.6 µM],5.43% [at 11.5 µM]
C=C1C(=O)OC2CC(C)C(CCC(C)=O)=CCC12 (stereo not drawn),inactive,inactive,inactive,inactive,inactive,inactive,,,,,,
CC(=O)NCc1cccc(OC[C@@H](O)CNCCc2ccc(NS(=O)(=O)c3ccccc3)cc2)c1,inactive,inactive,inactive,inactive,inactive,inactive,,,,,,
CCOc1nc(NC(=O)Cc2cc(OC)ccc2OC)cc(N)c1C#N,inactive,inactive,inactive,inactive,inactive,inactive,,,,,,
N#Cc1cc(CN2CCC(Nc3ncnc4sc(Cl)cc34)CC2)ccc1F,inactive,inactive,inactive,inactive,inactive,inactive,,,,,,
CC(C)=CCCC1(C)/C=C/C(OC(=O)C=C(C)C)C(C)(O)/C=C/C(=O)/C(CO)=C\C1 (stereo not drawn),inactive,inactive,inactive,inactive,inactive,inactive,,,,,,
CCCCNc1ncc(-c2ccc(CN3CCOCC3)cn2)c(NC2CCC(O)CC2)n1 (stereo not drawn),inactive,inactive,inactive,inactive,inactive,inactive,,,,,,
C=C1C(=O)OC2/C=C(\C)CC/C=C(\C)CC(OC(C)=O)C12 (stereo not drawn),inactive,inactive,inactive,inactive,inactive,inactive,,,,,,
C=CCc1ccc(OC(C)Cc2ccc(OC)c(OC)c2)c(OC)c1 (stereo not drawn),inactive,inactive,inactive,inactive,inactive,inactive,,,,,,

Compound,Potency [1],Potency [2],Potency [3],Potency [4],Potency [5],Potency [6],"activity, negative = inhibition [1]","activity change, negative = inhibition [2]","activity change, negative = inhibition [3]","activity change, negative = thiol reactive [4]","activity, negative = inhibition [5]",redox activity (% of DA3003) [6]
CC1OC(=O)C[C@@H]2C(C(=O)O)=CO[C@@H](O[C@H]3O[C@H](CO)[C@@H](O)[C@H](O)[C@H]3O)[C@H]12 (stereo partly drawn),inactive,inactive,inactive,inactive,inactive,inactive,,,,,,
C=C1C(=O)O[C@@H]2[C@H]3C(C)=CC(=O)C3=C(C)CC[C@@H]12,inactive,inactive,inactive,inactive,inactive,inactive,,,,,,
CC(C)(O)c1ccn2c(-c3ccc(F)c(-c4ccc(F)cc4C#N)c3)cnc2c1F,inactive,inactive,inactive,inactive,inactive,inactive,,,,,,
COC(=O)C(Cc1ccc(OCCn2c(=O)sc3cc(C(=O)c4ccccc4)ccc32)cc1)C(=O)OC,inactive,inactive,inactive,inactive,inactive,inactive,,,,,,
CC(C)[C@@H](c1ccc(C(F)(F)F)cc1CN(Cc1cc(C(F)(F)F)cc(C(F)(F)F)c1)c1nnn(C)n1)N1CCC(C(=O)O)CC1,inactive,inactive,inactive,inactive,inactive,inactive,,,,,,
O=C(N[C@@H]1CCCc2c1cnn2-c1ccc(F)cc1F)c1ccccn1,inactive,inactive,inactive,inactive,inactive,inactive,,,,,,
OC1(CN2CCC(COc3noc4cccc(O[C@@H]5CCOC5)c34)CC2)CCOCC1,inactive,inactive,inactive,inactive,inactive,inactive,,,,,,
C[C@@H]1CC[C@]2(C(=O)O)CC[C@]3(C)C(=CCC4[C@@]5(C)CC[C@H](O)[C@](C)(C(=O)O)C5CC[C@]43C)C2[C@]1(C)O (stereo partly drawn),inactive,inactive,inactive,inactive,inactive,inactive,,,,,,
NC(=O)CCCSc1nc(N)nc(-c2c(Cl)cc3c4c(cccc24)COC3)n1,inactive,inactive,inactive,inactive,inactive,inactive,,,,,,
CC#C[C@@H](CC(=O)O)c1ccc(OCc2ccc(CN3CCC4(C=Cc5ccccc54)CC3)s2)cc1,inactive,inactive,inactive,inactive,inactive,inactive,,,,,,
Cc1c(C2=CCN(C(=O)N(C)C(C)C)CC2)nnn1-c1cccnc1F,inactive,inactive,inactive,inactive,inactive,inactive,,,,,,
N#CC(CCCN1CCC(O)(c2ccc(Cl)cc2)CC1)(c1ccccc1)c1ccccc1,inactive,inactive,inactive,inactive,inactive,inactive,,,,,,
CCNC(=O)Nc1ccc(-c2nc3c(c(N4CCOCC4C)n2)CCN(C2COC2)C3)cc1 (stereo not drawn),inactive,inactive,inactive,inactive,inactive,inactive,,,,,,
Nc1nccc(-c2c(-c3ccc(F)cc3)ncn2C2CCCCC2)n1,inactive,inactive,inactive,inactive,inactive,inactive,,,,,,
CC(C)(Cc1ccccc1)NCC(O)c1ccc(O)c(NS(C)(=O)=O)c1 (stereo not drawn),inactive,inactive,inactive,inactive,inactive,inactive,,,,,,
O=C(Nc1ccc(-n2nc(C(F)(F)F)cc2C(F)(F)F)cc1)c1ccncc1F,inactive,inactive,inactive,inactive,inactive,inactive,,,,,,
C=C(C)C(=O)OC1CC(CO)CCC/C(CO)=C/C2OC(=O)C(=C)C21 (stereo not drawn),inactive,inactive,inactive,inactive,inactive,inactive,,,,,,
O=C(Nc1cccc2cccnc12)c1ccc(N2C(=O)[C@@H]3C4C=CC(C4)[C@@H]3C2=O)cc1,inactive,inactive,inactive,inactive,inactive,inactive,,,,,,
C=C(C)C(=O)O[C@H]1[C@H]2C(=C)C(=O)O[C@@H]2C[C@@H](C)[C@@H]2O[C@@H]2C(=O)[C@](C)(O)[C@@H]1OC(=O)C(=C)C,inactive,inactive,inactive,inactive,inactive,inactive,,,,,,
